{"source": "ChEMBL document CHEMBL3988442", "about": "“University of Dundee, Small-Polar-MMV Screening Library” (2021)", "note": "Hit rate of the full screen: of about 48,000 compounds, about 13,000 (27%) showed an effect of 50% or more. The list shows a part of the results."}
{"system": "Wolbachia pipientis", "assay": "Anti-Wolbachia Cell-Based Screen", "type": "functional", "set-up": "scale not given: in the data most compounds retested in dose-response had high values", "settings": "5 µM", "units": {"Percent Effect": "%"}}
{"smiles": "CCN1C(=O)[C@]2(CC[C@@H]3CN(C(=O)NCC(C)C)C[C@@H]32)N=C1C", "Percent Effect": 1.741}
{"smiles": "Cn1ccc(NC(=O)CN2C[C@H]3CC[C@@H]2CN(S(C)(=O)=O)C3)n1", "Percent Effect": 4.015}
{"smiles": "CN(C)CCOCC1CN(Cc2ccsc2)Cc2nnn(C)c21.O=C(O)C(F)(F)F.O=C(O)C(F)(F)F", "note": "(centres undefined)", "Percent Effect": 121.1}
{"smiles": "Cc1nc(CNC(=O)NC2CC(C)(C)OC2(C)C)sc1C", "note": "(centres undefined)", "Percent Effect": -0.2444}
{"smiles": "Cc1ncc2c(n1)C1(CCN(C(=O)C(C)C)CC1)OCC2.Cl", "Percent Effect": 141.2}
{"smiles": "Cc1ccccc1NC(=O)CNC(C)COc1ccccc1", "note": "(centres undefined)", "Percent Effect": -5.07}
{"smiles": "CC(C)CN1C(=O)CO[C@@H]2CN(C(=O)C3CCOC3)C[C@H]21", "note": "(some centres undefined)", "Percent Effect": -11.41}
{"smiles": "Cc1nc(C2CCCN2CC(=O)Nc2c(C)n[nH]c2C)no1", "note": "(centres undefined)", "Percent Effect": 89.73}
{"smiles": "O=C(O)[C@@H]1CN(Cc2cc3c(cc2Cl)OCO3)C[C@H]1C1CC1", "Percent Effect": -1.718}
{"smiles": "O=C(NCC1CC1)[C@@H]1CCO[C@@H]2CCN(Cc3ccco3)C[C@H]21.O=C(O)C(F)(F)F", "Percent Effect": -5.269}
{"smiles": "CCc1nsc(N2CCN(Cc3ccno3)CC2)n1", "Percent Effect": -4.168}
{"smiles": "Cn1cccc1C(=O)NCc1cnc2n1CCN(C(=O)N1CCCC1)C2", "Percent Effect": 10.49}
{"smiles": "O=C1NCCN2CCN(C(=O)Nc3ccc(-c4ccccc4)cc3)CC12", "note": "(centres undefined)", "Percent Effect": -8.363}
{"smiles": "O=C(Nc1ccnc(OC2CCOC2)c1)c1ccccc1Cl", "note": "(centres undefined)", "Percent Effect": 70.82}
{"smiles": "CCc1n[nH]c(C2CN(C(=O)c3ccc(NC4CC4)nc3)CCO2)n1", "note": "(centres undefined)", "Percent Effect": 134.6}
{"smiles": "NC(=O)C1(CCCc2ccncc2)CCCN1", "note": "(centres undefined)", "Percent Effect": 96.03}
{"smiles": "OC(CN1CCN(Cc2nnc(C3CC3)o2)CC1)c1ccccc1", "note": "(centres undefined)", "Percent Effect": -2.421}
{"smiles": "CCN(Cc1ccncc1)c1cc(C2CCNCC2)nc(C)n1", "Percent Effect": 95.16}
{"smiles": "O=C(CCc1cccc(Cl)c1)NS(=O)(=O)Cc1ccon1", "Percent Effect": -7.174}
{"smiles": "COc1cc(C)nc(N2CCN(C(=O)CCn3cc(C)cn3)CC2)n1", "Percent Effect": -7.08}
{"smiles": "Cc1cnn(CC2CCCN2C(=O)c2ccc3cc[nH]c3c2)c1", "note": "(centres undefined)", "Percent Effect": 7.467}
{"smiles": "CCc1cccc(OC2CN(C(=O)[C@@H](N)CCSC)C2)c1", "Percent Effect": 3.54}
{"smiles": "CC(Cc1ccc2c(c1)OCO2)c1cn(CCc2c[nH]cn2)nn1", "note": "(centres undefined)", "Percent Effect": -4.802}
{"smiles": "CCc1nc(CCNC(=O)NC2CCN(C(C)C)C2)sc1C", "note": "(centres undefined)", "Percent Effect": -28.06}
{"smiles": "CC(C)Oc1ccc(CNC(=O)C2CCS(=O)(=O)C2)cn1", "note": "(centres undefined)", "Percent Effect": 23.43}
{"smiles": "O=C(O)C(F)(F)F.O=c1ccc2c([nH]1)CCC(NCc1ccc3c(c1)OCO3)C2", "note": "(centres undefined)", "Percent Effect": 106.8}
{"smiles": "COC[C@@H]1CCC[C@@]12CN(C(=O)C1CCOCC1)CCO2", "Percent Effect": 108.7}
{"smiles": "CNc1ncc(CN(C)c2nccc(CCC(F)(F)F)n2)cn1", "Percent Effect": -7.876}
{"smiles": "CN1CCN(C[C@@H]2OC[C@H]3CN(CCc4ccccc4)CC[C@H]32)CC1.O=C(O)C(F)(F)F.O=C(O)C(F)(F)F.O=C(O)C(F)(F)F", "Percent Effect": 108.2}
{"smiles": "Cn1cc(CN2C[C@@H]3COC[C@]3(C(=O)NCc3ccccn3)C2)cn1.O=C(O)C(F)(F)F.O=C(O)C(F)(F)F", "Percent Effect": -3.108}
{"smiles": "CN(Cc1n[nH]c2c1CCCC2)c1cc(N2CCOCC2)nc(N)n1", "Percent Effect": 14.47}
{"smiles": "COc1c(C2CCCN2C(=O)c2ccnc(N(C)C)c2)c(C)nn1C", "note": "(centres undefined)", "Percent Effect": 3.661}
{"smiles": "Cc1nc(CNCc2ccc(N3CCN(C)CC3)nc2)cs1", "Percent Effect": -1.26}
{"smiles": "CCSCCC(=O)NS(=O)(=O)c1ccc2c(c1)OCCO2", "Percent Effect": 5.287}
{"smiles": "CN(C)Cc1cc(=O)n2c(n1)CN(Cc1ccco1)CCC2", "Percent Effect": 2.843}
{"smiles": "CCn1nc(C(=O)N2CCCC(n3cncn3)C2)ccc1=O", "note": "(centres undefined)", "Percent Effect": -5.268}
{"smiles": "CN1CCN(C(=O)c2cnsn2)c2ccc(F)cc21", "Percent Effect": 79.94}
{"smiles": "CSCCc1nc(-c2ccc3c(c2)OCO3)n(C)n1", "Percent Effect": -7.384}
{"smiles": "COCCC(=O)N1CCC2(CC1)CC(c1ccccc1)CN(C)C2", "note": "(centres undefined)", "Percent Effect": 9.484}
{"smiles": "CN(C)Cc1cc(=O)n2c(n1)CN(CC1CCOCC1)CCC2", "Percent Effect": -13.06}
{"smiles": "Cc1noc(C2CCN(CC(=O)N3CCNC(=O)C3)CC2)n1", "Percent Effect": -10.42}
{"smiles": "Cc1cnn(CC2CCCN2C(=O)CCc2ccc3c(c2)OCO3)c1", "note": "(centres undefined)", "Percent Effect": 126.1}
{"smiles": "Cc1cnn(CC2CCCN2C(=O)c2cnc3n[nH]c(C)c3c2)c1", "note": "(centres undefined)", "Percent Effect": 1.676}
{"smiles": "Nc1cccc(C2CN(C(=O)CN3CCOCC3)CCO2)n1", "note": "(centres undefined)", "Percent Effect": 104.8}
{"smiles": "O=C(O)c1csc(S(=O)(=O)Nc2cccc(OCC(F)(F)F)c2)c1", "Percent Effect": 12.1}
{"smiles": "COc1ccc(F)cc1CSCC(=O)N(C)CCC#N", "Percent Effect": -1.773}
{"smiles": "COc1ccccc1C1(C(=O)NCCN2CCOCC2)CCOCC1", "Percent Effect": 3.862}
{"smiles": "Cc1cc(C)n(C2CCCN(C(=O)COCC(F)(F)F)C2)n1", "note": "(centres undefined)", "Percent Effect": -14.38}
{"smiles": "CNC(=O)c1nnn(-c2ccccc2F)c1-c1ccccn1", "Percent Effect": -7.96}
{"smiles": "O=C(Nc1nccs1)NC1CCN(Cc2ccccc2)C1", "note": "(centres undefined)", "Percent Effect": -7.508}
{"smiles": "Cc1cccc(N2CC[C@H]3[C@H](CO[C@@H]3CN(C)Cc3ccco3)C2)n1.O=C(O)C(F)(F)F.O=C(O)C(F)(F)F", "Percent Effect": 52.12}
{"smiles": "Cn1cc(C(=O)NC(Cn2cccn2)C(C)(C)C)cn1", "note": "(centres undefined)", "Percent Effect": 91.75}
{"smiles": "c1nc2c(c(C3CCOC3)n1)CCN(Cc1ccoc1)CC2", "note": "(centres undefined)", "Percent Effect": 7.2}
{"smiles": "COCc1nc(-c2ccc(S(=O)(=O)N3CCCC3)cc2)cs1", "Percent Effect": -8.912}
{"smiles": "COCC(O)CN(C)C(=O)NC1CCN(S(C)(=O)=O)CC1", "note": "(centres undefined)", "Percent Effect": 12.14}
{"smiles": "Cc1cc(C)c2cc(C(=O)N3CCN(Cc4ccco4)CC3)[nH]c2c1", "Percent Effect": 21.49}
{"smiles": "O=C(c1ccnc(-n2ccnc2)c1)N1CCCC(n2cccn2)C1", "note": "(centres undefined)", "Percent Effect": 103.2}
{"smiles": "NC(=O)Cn1ccc(NC(=O)C2(c3cccc(F)c3)CCC2)n1", "Percent Effect": -8.022}
{"smiles": "NS(=O)(=O)N1CCC(C(=O)Nc2cccc(OC(F)F)c2)CC1", "Percent Effect": 23.74}
{"smiles": "COc1c(C2CCCN2C(=O)c2cnc(C)cn2)c(C)nn1C", "note": "(centres undefined)", "Percent Effect": 86.16}
{"smiles": "CSc1nsc(NC(=O)c2cc(C3CC3)nn2C)n1", "Percent Effect": 105.4}
{"smiles": "COCC(O)CNC(=O)c1cnc(-c2ccccc2)nc1O", "note": "(centres undefined)", "Percent Effect": -15.86}
{"smiles": "COCC(=O)N1CCN(C(=O)c2cccs2)[C@@H](C(=O)OC)C1", "Percent Effect": -3.923}
{"smiles": "NC[C@H]1CC[C@H](C(NC(=O)CC2CCCC2)c2ccccn2)CC1", "note": "(some centres undefined)", "Percent Effect": 151}
{"smiles": "Cn1cc(CN2CCCC(CCc3ccc(F)cc3)C2)cn1", "note": "(centres undefined)", "Percent Effect": 5.496}
{"smiles": "O=C(O)C(F)(F)F.O=C(O)C(F)(F)F.c1cncc(C2COC3(CCN(CC4CC4)CC3)C2)c1", "note": "(centres undefined)", "Percent Effect": 1.552}
{"smiles": "CC(C)CN(CCc1ccccc1)Cc1nc2c(cnn2C)c(=O)[nH]1", "Percent Effect": 122.3}
{"smiles": "CC(NC1(CNC(=O)CC(C)(C)C)CCOCC1)c1ccccc1", "note": "(centres undefined)", "Percent Effect": 7.994}
{"smiles": "CC(C)OCCS(=O)(=O)N1CCN(Cc2ccco2)CC1", "Percent Effect": -6.984}
{"smiles": "O=C(c1cccs1)N1CC[C@@H]2[C@H]1CCC(=O)N2c1ccccc1", "Percent Effect": 4.251}
{"smiles": "Cc1ccc(CN2CCC3(CCCC(=O)N3)CC2)s1.O=C(O)C(F)(F)F", "Percent Effect": -45.29}
{"smiles": "OCC1(O)CCCN(Cc2ccccc2OCCc2ccccc2)CC1", "note": "(centres undefined)", "Percent Effect": 13.11}
{"smiles": "Cc1cccc(-c2c[nH]c(C3CCCN3C(=O)Cn3cc(C)cn3)n2)c1", "note": "(centres undefined)", "Percent Effect": -5.472}
{"smiles": "N#Cc1cnc2ccccc2c1N1CCC(C(=O)O)CC1", "Percent Effect": 149.3}
{"smiles": "CN1CC(c2ccccc2)C2(CCN(C(=O)c3ccc[nH]3)CC2)C1=O", "note": "(centres undefined)", "Percent Effect": -2.349}
{"smiles": "Cc1cccc(CN2C[C@@H]3CN(C(=O)c4ccsc4)C[C@@H]3C2=O)c1", "Percent Effect": 0.6245}
{"smiles": "O=C(O)C(F)(F)F.O=c1cccnn1CC1CN(CC2CCCC2)Cc2nccn2C1", "note": "(centres undefined)", "Percent Effect": 100.1}
{"smiles": "COc1ccc(CCNC(=O)NCC(O)c2cccc(F)c2)cc1", "note": "(centres undefined)", "Percent Effect": 127.5}
{"smiles": "CC(C(=O)N1CCOCC1)S(=O)(=O)Cc1noc(C(C)(C)C)n1", "note": "(centres undefined)", "Percent Effect": -4.281}
{"smiles": "O=C(O)c1ccnc(-c2ccnc(COc3ccccc3Cl)n2)c1", "Percent Effect": -33.61}
{"smiles": "c1ccc2c(c1)CC(n1ccnc1-c1cc3n(n1)CCNC3)CO2", "note": "(centres undefined)", "Percent Effect": 0.8243}
{"smiles": "O=C(CN1CCN(CCO)CC1)NCCc1c(F)cccc1F", "Percent Effect": 0.9837}
{"smiles": "CCn1cnnc1CNC(=O)N1CCN(c2ccccc2OC)CC1", "Percent Effect": 95.25}
{"smiles": "O=C(NCC1CC1)Nc1cccc(N2CCN(CC3CC3)CC2)c1", "Percent Effect": 0.3476}
{"smiles": "CCNc1ncc(CN2C[C@@H](CN3CCC(CO)CC3)[C@@H](CO)C2)cn1", "Percent Effect": 12.05}
{"smiles": "Cn1cc(CN2CCn3cc(CNC(=O)CC4CC4)nc3C2)cn1.O=C(O)C(F)(F)F", "Percent Effect": -2.745}
{"smiles": "CC(C)c1ccsc1C(=O)N1CCCN(Cc2cscn2)CC1", "Percent Effect": 10.39}
{"smiles": "CCC(C)N(Cc1sccc1C)C(=O)c1cnc[nH]1", "note": "(centres undefined)", "Percent Effect": 112.1}
{"smiles": "Nc1nc(CCC(=O)N2CCOC(CC3CCCCC3)C2)cs1", "note": "(centres undefined)", "Percent Effect": -4.495}
{"smiles": "Cc1noc(C)c1CN(C)c1nccc(C(F)(F)F)n1", "Percent Effect": -2.519}
{"smiles": "COCCCNC(=O)NCc1ccc(C)cc1", "Percent Effect": 9.073}
{"smiles": "O=C(c1cnc(-c2cnccn2)s1)N1CCCC1Cn1cccn1", "note": "(centres undefined)", "Percent Effect": 93.62}
{"smiles": "O=C(c1ccc[nH]1)N1CCc2ccc(S(=O)(=O)N3CCOCC3)cc2C1", "Percent Effect": 99.23}
{"smiles": "Cn1nc(CN2CCCCC2)c2c1CN(Cc1ccoc1)C2.O=C(O)C(F)(F)F.O=C(O)C(F)(F)F", "Percent Effect": -5.276}
{"smiles": "Cc1cc(CNC(=O)CCCN2CCCCC2)n(C)n1", "Percent Effect": -11.62}
{"smiles": "CCO[C@@H]1CC[C@H]2[C@H]1OCCN2CCOCc1ccccc1.O=C(O)C(F)(F)F", "Percent Effect": -21.46}
{"smiles": "CCOCCCNC(=O)C1(C)CCC(=O)N1Cc1ccccc1F", "note": "(centres undefined)", "Percent Effect": 119.7}
{"smiles": "COCc1nc(CN2CCC3(CCCO3)CCC2=O)no1", "note": "(centres undefined)", "Percent Effect": -11.19}
{"smiles": "CNS(=O)(=O)CC1CCCN1c1ccc(Cl)cn1", "note": "(centres undefined)", "Percent Effect": -0.6453}
